Experiments:
Format in all cases: functional
Plasmodium falciparum [1] = test: GSK_TCMDC: Inhibition of Plasmodium falciparum 3D7 in whole red blood cells, using parasite LDH activity as an index of growth. Test compounds present at 2uM
Plasmodium falciparum [2] = test: GSK_TCMDC: Inhibition of Plasmodium falciparum Dd2 in whole red blood cells, using parasite LDH activity as an index of growth. Test compounds present at 2uM
HepG2 = test: GSK_TCMDC: Percent inhibition of human HepG2 cell line. Test compounds present at 10uM.

| Compound | Inhibition (Plasmodium falciparum [1]) [%] | Inhibition (Plasmodium falciparum [2]) [%] | Inhibition (HepG2) [%] |
| --- | --- | --- | --- |
| CCCOc1ccc(C(F)(F)F)cc1NC(=O)c1nc2nc(C)cc(C)n2n1 | 90 | 88 | 7 |
| CCCN(CC1CC1)c1ncc(-c2cccc(CNCCC3CCCN3C)c2)cn1 (stereo not given) | 98 | 43 | 77 |
| CC1(C)CN2CCCC2c2cc(NC(=O)/C=C/c3ccccc3Cl)ccc21.Cl (stereo not given) | 88 | 76 | 20 |
| O=C(Nc1ccc(C(=O)Oc2cccc3ccccc23)cc1)N[C@@H](Cc1ccc(O)cc1)C(=O)NC1CCN(Cc2ccc(O)cc2)C1.O=C(O)C(F)(F)F (stereo not given in full) | 87 | 0 | 0 |
| O=C(NCc1cc2c(cc1Cl)OCO2)c1ccc(CNC2CCN(Cc3ccccc3)CC2)cc1.O=C(O)C(F)(F)F | 100 | 47 | 11 |
| CCOC(=O)/C(=N\OC(C)(C)C(=O)NCc1ccc(O)c(O)c1)c1csc(NC(c2ccccc2)(c2ccccc2)c2ccccc2)n1 | 100 | 99 | 13 |
| CCCc1cc(OC)c(CC2c3cc(O)c(Cl)cc3CCN2C)cc1OC.Cl (stereo not given) | 100 | 99 | 19 |
| COc1ccc(C2CC(=O)C3=C(C2)NC(C)=C(C(=O)OC(C)C)C3c2ccc(O)cc2)cc1OC (stereo not given) | 99 | 98 | 0 |
| COc1ccc(CCn2c(C3CCCCC3)nc3oc4ccccc4c(=O)c3c2=O)cc1 | 91 | 66 | 12 |
| COc1ccccc1C1CCN(C2CCC(NC(=O)/C=C/c3ccc(C(F)(F)F)cc3F)CC2)CC1 (stereo not given) | 95 | 2 | 63 |
